High-throughput results from PubChem.
CYP2C19 act: human CYP2C19 activators, primary screen, biochemical, luminescence. Cytochrome P450 2C19 (Homo sapiens), P33261. recombinant CYP2C19, luciferin-H EGE luminescence; stronger effect = higher value; 0 = fully inhibited enzyme, 1 = untreated enzyme. activation factor at 5 µM. 96,000 tested, under 10 active. AID 1025, 2008;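 active = activation factor of at least 2 at 5 µM in the primary screen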;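 also: 0 = wells with 2.5 mM tranylcypromine and 1 = vehicle-only wells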
Target sequence (P33261 whole entry, looked up): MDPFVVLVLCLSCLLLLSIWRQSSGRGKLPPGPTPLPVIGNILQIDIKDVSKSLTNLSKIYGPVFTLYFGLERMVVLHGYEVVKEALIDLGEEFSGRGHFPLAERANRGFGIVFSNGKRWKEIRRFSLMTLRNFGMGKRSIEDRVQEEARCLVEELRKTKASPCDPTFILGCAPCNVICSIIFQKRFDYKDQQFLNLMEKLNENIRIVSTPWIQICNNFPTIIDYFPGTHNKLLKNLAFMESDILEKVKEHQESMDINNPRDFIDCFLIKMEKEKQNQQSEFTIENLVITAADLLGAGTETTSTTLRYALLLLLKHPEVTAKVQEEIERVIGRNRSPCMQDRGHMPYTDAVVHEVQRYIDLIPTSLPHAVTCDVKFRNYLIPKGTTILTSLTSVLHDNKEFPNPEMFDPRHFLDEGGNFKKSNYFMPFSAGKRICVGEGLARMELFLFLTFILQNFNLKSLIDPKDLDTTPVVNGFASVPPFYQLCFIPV
CYP2C19 inh: blockers of cytochrome P450 2C19 activity – biochemical, luminescence, ADME assay, primary screen. P33261. AID 778, 2007. 21% of 96,000 active. CYP2C19 Supersomes, luciferin-H EGE luminescence, 30 min. inhibition, % at 5 µM;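 active = CYP2C19 inhibition above a set limit at 5 µM in the primary screen, cut at about 50% in these data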;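 also: plate controls were negative control wells for no effect and 2.5 mM tranylcypromine positive control for full effect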
CYP2C9 inhib: blockers of cytochrome P450 2C9 activity – biochemical, luminescence, ADME assay, primary screen. 20% of 96,000 active. inhibition, % at 5 µM. P11712. CYP2C9 Supersomes, luciferin-H conversion;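 active = blocking of liver enzyme CYP2C9 beyond about 50% at 5 µM, limit read from the data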
PLAP activator: PLAP enzyme activators, biochemical, luminescence, HTS | purified PLAP enzyme, luminescent substrate read-out; stronger effect = higher value | activation fold at 20 µM | 1.2% of 96,000 active | AID 696, 2007; in the data active = activation fold above about 2
CYP2C9 activ: human CYP2C9 activators, primary screen, biochemical, luminescence; Cytochrome P450 2C9 (Homo sapiens), P11712; recombinant CYP2C9, luciferin-H conversion; stronger effect = higher value; factor 1 = untreated enzyme, 0 = blocked; activation factor at 5 µM; 1.4% of 96,000 active; AID 1024, 2008;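 active = activation factor of 2 or more for CYP2C9 at a 5 µM dose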;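 also: 0 = sulfaphenazole-blocked wells and 1 = vehicle-only wells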
* marks the source's active call; other numbers are inactive results. These entries were drawn from the full list.

How did COC(=O)C1CCCN1S(=O)(=O)c1ccc2ccccc2c1 (stereo not drawn) do in these assays?
CYP2C19 act: 0.6; CYP2C19 inh: 38; CYP2C9 inhib: -169; PLAP activator: 1.3; CYP2C9 activ: 2.7*

How did COc1ccc(CCNc2nc3ccccc3n3nnnc23)cc1OC do in these assays?
CYP2C19 act: 0.7; CYP2C19 inh: 32; CYP2C9 inhib: 8; PLAP activator: 0.8; CYP2C9 activ: 0.9

Results for Fc1ccc(CN2CCN3CCCC3C2C2CCCCC2)cc1F (stereo not drawn) ?
CYP2C19 act: 0.9; CYP2C19 inh: 8; CYP2C9 inhib: -1; PLAP activator: 1.3; CYP2C9 activ: 1

How did CC(C)C(c1nnnn1CC1CCCO1)N1CCN(Cc2ccc3c(c2)OCO3)CC1 (stereo not drawn) do in these assays?
CYP2C19 act: 0.9; CYP2C19 inh: 8; CYP2C9 inhib: 3; PLAP activator: 1.2; CYP2C9 activ: 1

Results for CCOC(=O)CSc1nnc(CNc2cccc(Cl)c2)n1-c1ccccc1 ?
CYP2C19 act: 0.4; CYP2C19 inh: 56*; CYP2C9 inhib: 27; PLAP activator: 1.4; CYP2C9 activ: 0.7

What do the screens show for `Cc1cccc(-n2ncc3c(N4CC(C)CC(C)C4)ncnc32)c1` (stereo not drawn)?
CYP2C19 act: 0.6; CYP2C19 inh: 40; CYP2C9 inhib: 81*; PLAP activator: 1.4; CYP2C9 activ: 0.2

What do the screens show for `Cc1cc(C(=O)N2CCN(CCc3ccccc3)CC2)no1`?
CYP2C19 act: 0.6; CYP2C19 inh: 42; CYP2C9 inhib: 6; PLAP activator: 1.1; CYP2C9 activ: 0.9

What do the screens show for `Cc1ccc(NC(=O)CCC(=O)O)cc1F`?
CYP2C19 act: 1.2; CYP2C19 inh: -24; CYP2C9 inhib: -19; PLAP activator: 1; CYP2C9 activ: 1.2

How did COc1ccc(CCNC(=O)C2CCN(S(=O)(=O)N3CCOCC3)CC2)cc1OC do in these assays?
CYP2C19 act: 1.1; CYP2C19 inh: -12; CYP2C9 inhib: -13; PLAP activator: 1; CYP2C9 activ: 1.1

How did CCOc1ccccc1N(CC(=O)O)S(=O)(=O)c1ccccc1 do in these assays?
CYP2C19 act: 0.9; CYP2C19 inh: 6; CYP2C9 inhib: 3; PLAP activator: 1; CYP2C9 activ: 1

Results for O=C(c1cc(Br)c(Br)s1)N1CCN(C/C=C/c2ccccc2)CC1 ?
CYP2C19 act: 0.7; CYP2C19 inh: 27; CYP2C9 inhib: 17; PLAP activator: 1.5; CYP2C9 activ: 0.8

How did Cn1c(=O)[nH]c(=O)c2c1nc(N1CCCCCC1)n2CCSc1nc2ccccc2[nH]1 do in these assays?
CYP2C19 act: 1; CYP2C19 inh: -5; CYP2C9 inhib: 27; PLAP activator: 1.4; CYP2C9 activ: 0.7

What do the screens show for `Cc1cc(Cn2ccnc2)c(C)cc1Cn1ccnc1`?
CYP2C19 act: 0; CYP2C19 inh: 97*; CYP2C9 inhib: 95*; PLAP activator: 1.2; CYP2C9 activ: 0

Results for O=C(c1ccco1)N1CCN(C(c2cccs2)c2nnnn2C2CCCCC2)CC1 (stereo not drawn) ?
CYP2C19 act: 0.5; CYP2C19 inh: 45; CYP2C9 inhib: 68*; PLAP activator: 1.7; CYP2C9 activ: 0.3

What do the screens show for `N#Cc1nc(Cc2cccc3ccccc23)oc1N1CCCCC1`?
CYP2C19 act: 0.7; CYP2C19 inh: 32; CYP2C9 inhib: 18; PLAP activator: 0.9; CYP2C9 activ: 0.8

Results for COc1ccc(-c2nc3c(=O)n(C)c(=O)[nH]c3n2CCc2ccccc2)cc1 ?
CYP2C19 act: 1; CYP2C19 inh: -4; CYP2C9 inhib: 72*; PLAP activator: 1.1; CYP2C9 activ: 0.3

Results for Cc1ccc(C(=O)N2CCN(c3ccc([N+](=O)[O-])c(NCc4ccco4)c3)CC2)cc1 ?
CYP2C19 act: 0.5; CYP2C19 inh: 46; CYP2C9 inhib: 74*; PLAP activator: 0.9; CYP2C9 activ: 0.3

Results for Cc1ccc(NC(=O)N2CCCC2C(=O)NCCc2ccccc2)cc1 (stereo not drawn) ?
CYP2C19 act: 0.7; CYP2C19 inh: 26; CYP2C9 inhib: 14; PLAP activator: 0.7; CYP2C9 activ: 0.9

Results for Cc1c(S(=O)(=O)Nc2cccc(Cl)c2)c(=O)n(C)c(=O)n1C ?
CYP2C19 act: 0.5; CYP2C19 inh: 51*; CYP2C9 inhib: 15; PLAP activator: 1.1; CYP2C9 activ: 0.8

Results for COC(=O)c1cccc(NC(=O)C2COc3ccccc3O2)c1 (stereo not drawn) ?
CYP2C19 act: 0.3; CYP2C19 inh: 67*; CYP2C9 inhib: 60*; PLAP activator: 0.7; CYP2C9 activ: 0.4

Results for CCCc1cc(C(=O)Nc2cccc(C(C)=O)c2)no1 ?
CYP2C19 act: 0.8; CYP2C19 inh: 22; CYP2C9 inhib: 2; PLAP activator: 0.9; CYP2C9 activ: 1

Results for COCCN(C(=O)CCC(=O)Nc1cccnc1)C(C(=O)NC1CCCCC1)c1ccccc1 (stereo not drawn) ?
CYP2C19 act: 0.8; CYP2C19 inh: 16; CYP2C9 inhib: 26; PLAP activator: 1.3; CYP2C9 activ: 0.7

What do the screens show for `c1ccc(CNCCN2CCNCC2)nc1`?
CYP2C19 act: 1; CYP2C19 inh: -2; CYP2C9 inhib: 2; PLAP activator: 0.9; CYP2C9 activ: 1

Results for CSc1nnc([C@H](C)NC(=O)OC(C)(C)C)o1 ?
CYP2C19 act: 0.8; CYP2C19 inh: 19; CYP2C9 inhib: 7; PLAP activator: 0.9; CYP2C9 activ: 0.9

How did CC1CN(c2ccc(S(=O)(=O)N3CCOCC3)cn2)CC(C)O1 (stereo not drawn) do in these assays?
CYP2C19 act: 1.2; CYP2C19 inh: -19; CYP2C9 inhib: -2; PLAP activator: 1.1; CYP2C9 activ: 1

Results for CCOc1ccc(-n2c(N)c(C(=O)NCc3ccco3)sc2=S)cc1 ?
CYP2C19 act: 0.7; CYP2C19 inh: 25; CYP2C9 inhib: 57*; PLAP activator: 1; CYP2C9 activ: 0.4

What do the screens show for `Cc1cc(C)nc(N2CCC(C(=O)Nc3cccc(C(F)(F)F)c3)CC2)n1`?
CYP2C19 act: 0.7; CYP2C19 inh: 32; CYP2C9 inhib: -34; PLAP activator: 1.2; CYP2C9 activ: 1.3

What do the screens show for `Cc1ccc(-n2ncc(C(=O)NCc3ccc4c(c3)OCO4)c2NC(=O)c2ccco2)cc1C`?
CYP2C19 act: 0.4; CYP2C19 inh: 64*; CYP2C9 inhib: 87*; PLAP activator: 1.4; CYP2C9 activ: 0.1
